Bioassay records deposited in PubChem BioAssay by National Center for Advancing Translational Sciences (NCATS).
KB-V1 cytotox = kills drug-selected multidrug resistant KB-V1 cells | 400,000 compounds, 3.4% hits | KB-V1 MDR cells viability, CellTiter-Glo, 72 h | AID 1347076 | Potency, µM (highest dose often 46.1 µM), usual class: cytotoxic; note: % is set by controls: 0 for no effect and ±100 for the full control effect; nearly all actives have a fitted effect of over 60% in size
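KB-V1 cells (P-gp-expressing MDR subline of KB-3-1) in phenol-red-free DMEM with 10% FBS were exposed to library compounds over a concentration series for 72 h at 37 degrees C. Viability read by CellTiter-Glo luminescence; concentration-effect curves fitted after normalization.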
KB-3-1 tox = kills parental KB-3-1 adenocarcinoma cells; Potency, µM (titrated, usually from 46.1 µM), most hits filed as cytotoxic; KB-3-1 viability, CellTiter-Glo ATP luminescence, 72 h; AID 1347075; 400,000 compounds, 1.4% hits; note: % is set by controls: 0 for no effect and ±100 for the full control effect; nearly all actives have a fitted effect of over 60% in size
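Screening of KB-3-1 cells (DMEM, 10% FBS, phenol-red free) ran from lowest to highest compound concentration; after 72 h at 37 °C viability was read luminescently and curves fitted.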
HT1080 IDH1KD tx = HT-1080 IDH1 knockdown cell toxicity (counter line) | 360,000 compounds, 2% hits | Potency, µM (titrated, usually from 46.1 µM), for the others: at the top dose activity, negative = toxicity, actives largely listed as cytotoxic | AID 686971 | HT-1080 IDH1 knockdown viability, ATP luminescence, 48 h;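 note: 0% = DMSO wells and -100% = cell-free medium wells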
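Luminescent ATP read-out (CellTiter-Glo, 10 min at room temperature) after 48 h compound exposure at 37 °C gave viability of IDH1-knockdown HT-1080 cells. Activity was normalised to DMSO and cell-free wells, then fitted as concentration-response curves.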
ATXN2 expr inh = reduces ATXN2 reporter expression in HEK-293 cells | 360,000 compounds, 0.72% hits | AID 1745845 | Potency, µM (series often up to 57 µM), for the others: top-dose activity change, negative = inhibition, most hits filed as inhibitors | HEK-293 ATXN2-luciferase reporter, luminescence, 24 h; note: % is set by controls: 0 for no effect and ±100 for the full control effect; nearly all actives have a fitted effect of over 55% in size
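qHTS (up to 57 uM final) was run with 24 h compound exposure of reporter cells at 37 °C. Each well was multiplexed: SteadyGlo luminescence measured ATXN2-luciferase expression after a fluorogenic Gly-Phe-AFC viability readout (25 uM final).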
HT1080-NT tox = kills 2HG-producing HT-1080-NT fibrosarcoma cells. HT-1080-NT fibrosarcoma viability, CellTiter-Glo ATP luminescence, 48 h. Potency, µM (highest dose often 46.1 µM), inactives show top-dose activity, negative = less viability, most hits filed as cytotoxic. 360,000 compounds, 1.6% hits;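 note: NT is the 2HG producing partner of a matched IDH1 knockdown line; 0% = DMSO-treated cells and -100% = media-only wells without cells; nearly all actives have a fitted effect of over 55% in size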
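Read-out is CellTiter-Glo luminescence after 10 minutes at room temperature, following 48 hours' compound treatment of HT-1080-NT cells (750 cells/well, RPMI, 5% FBS, 37 degrees C).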
S2 tox = cell viability loss in ATXN counter-screen. S2 cells (HEK-293 line with an ATXN2-luciferase reporter) viability, CellTiter-Fluor protease fluorescence, 24 h. Potency, µM (doses to about 56.7 µM), most hits filed as cytotoxic. 400,000 compounds, 0.49% hits; note: nearly all actives have a fitted effect of over 40% in size
Starred values were filed as active, the others as inactive; i = inactive; ? = inconclusive; · = not tested or not shown. A selection: hits, their analogues and other compounds. The true share with any hit is near 6.2%. Calls come from the whole dose curve; as a rule, active = well fitted curve in the direction sought with a large enough effect; inconclusive = small, poorly fitted or top-dose-only effect, or another doubt; inactive = no such curve, though single readings can be large; an effect the other way counts as inactive or inconclusive. Potency is the fitted concentration of half-maximal effect.

SMILES	KB-V1 cytotox	KB-3-1 tox	HT1080 IDH1KD tx	ATXN2 expr inh	HT1080-NT tox	S2 tox
O=C(COc1ccccc1Cl)N1CCN(c2ccc([N+](=O)[O-])c(N3CCCCC3)c2)CC1	21µM*	i	18%	-8%	-2%	?
O=C(CCSCc1ccc(Cl)cc1)NCc1ccco1	i	i	11%	·	9%	i
Cc1cccc2c(C(=O)N3CCN(C(=O)c4ccco4)CC3)cc(-c3cccc(Br)c3)nc12	9.2µM*	?	18µM*	?	?	?
COc1ccc(Oc2nc(C)cc(C)c2S(=O)(=O)c2ccc(C)cc2)cc1	21µM*	i	-13%	-10%	7%	i
COCc1ccc(C(=O)Nc2cccc(S(=O)(=O)N(C)c3ccccc3)c2)cc1	?	i	-16%	-5%	6.5µM*	?
CC(=O)N1N=C(c2ccco2)CC1c1cccs1 (centres undefined)	i	i	8%	8%	0%	i
COc1cc(NC(=O)CN2C(=O)CCc3cc(Br)ccc32)cc(OC)c1OC	i	i	·	-1%	·	i
CC(C)(C)c1ccc(C(=O)N2CCC2(C)C(=O)NS(=O)(=O)c2ccc(C#N)cc2)cc1 (centres undefined)	i	i	4%	-5%	22%	i
COc1cc2c(c(OC)c1OC)-c1ccc(N(C)CC(OC)OC)c(=O)cc1[C@@H](NC(C)=O)CC2	?	0.52µM*	0.65µM*	38%	?	i
Cc1ccc(OCC(=O)N/N=C\c2ccc(-c3cccc(C(=O)O)c3)o2)c(C)c1	i	i	1%	9%	4%	i
O=C(c1cnn(-c2nccc(-c3ccco3)n2)c1C1CC1)N1CCCCC1c1cccnc1 (centres undefined)	·	·	·	·	·	i
CC(C)n1cnc2cc(NC(=O)c3ccco3)ccc21	i	i	20%	-27%	4%	i
Cc1cccc(Cc2c(C)nc3nc(SCC(=O)NCc4ccccc4)nn3c2C)c1	i	15µM*	·	-23%	·	?
CCc1nc2c(OCC(=O)c3ccc(Cl)cc3Cl)cccn2c1N(C=O)Cc1ccccc1	i	i	-12%	0%	-10%	?
COc1c2c(c(OC)c3ccccc13)[C@]1(OC2)O[C@H](CCO)C[C@H](O)[C@H]1O	i	i	12%	8%	1%	i
COc1ccc(C2=NN(C(N)=S)C(c3ccccc3)C2)cc1 (centres undefined)	?	i	?	21%	-26%	i
CN(C)CCCOc1ccc2c(c1)Sc1ccccc1CC2=O	10µM*	i	1%	-5%	2%	i
CC1Cc2ccccc2N1C(=S)NC(=O)c1ccc(Cl)cc1Cl (centres undefined)	16µM*	i	-3%	?	-3%	?
CCOc1ccc2c(c1)[N+](C)(C)C(C)(C)C=C2C	i	8.2µM*	-6%	-5%	-14%	i
COCCN1CCN(C(=O)c2cnn(-c3nccc(-c4ccccc4OC)n3)c2-c2ccco2)CC1	·	·	·	·	·	i
c1ccc(-c2nc(NCc3ccco3)c3ccccc3n2)nc1	?	5.8µM*	?	?	-23%	?
CC1=CC(=O)N(c2ccc(C)cc2)C1c1ccc(Cl)cc1 (centres undefined)	i	i	-8%	3%	-10%	i
Cn1c(NC(=O)c2cccnc2)nc2ccccc21	16µM*	i	-5%	30%	-3%	i
CC(=O)NC(c1ccc(C)cc1)c1cc([N+](=O)[O-])c2cccnc2c1O (centres undefined)	?	?	?	?	?	i
COc1cc(OC)cc(C(=O)NCC2Cc3cccc(-c4nc(C)cnc4C)c3O2)c1 (centres undefined)	·	·	·	·	·	i
SMILES	KB-V1 cytotox	KB-3-1 tox	HT1080 IDH1KD tx	ATXN2 expr inh	HT1080-NT tox	S2 tox
CCNC(=O)NC(=O)CSc1ccc(S(=O)(=O)N(C)C2CCCCC2)cn1	21µM*	i	0%	-14%	-9%	?
Cc1ccc(N(C(=O)CNC(=O)c2ccco2)C(C(=O)NC2CCCCC2)c2cccnc2)cc1C (centres undefined)	i	i	3%	7%	8%	i
Cc1cccc(C)c1NC(=O)C(c1cc2ccccc2o1)N1CCC(c2ccccc2)CC1 (centres undefined)	21µM*	?	13%	·	-1%	·
CCOc1ccc(CC2c3cc(OCC)c(OCC)cc3CCN2C(=O)c2cc(OC)c(OC)c(OC)c2)cc1OCC (centres undefined)	?	i	5%	-15%	-5%	i
COc1ccc(NC(=O)c2noc(C(C)C)c2[N+](=O)[O-])cc1	i	i	?	11%	23µM*	i
O=C(Nc1sc2c(c1C(=O)NCc1ccccc1)CCCC2)c1cc(=O)c2ccccc2o1	i	i	·	25%	·	i
CCCCN(C)c1c(C)nc2ccc(C(=O)N(C)Cc3ccco3)cn12	?	i	-8%	-18%	-1%	i
Cc1ccc2[nH]c(C(=O)N/N=C/c3ccccc3O)c(C)c2c1	i	?	2.6µM*	·	?	i
COc1ccc(Cn2cc(CN3CCOCC3)nn2)cc1	i	i	3%	14%	25%	i
COc1ccc(NC(=O)COc2ccc(S(=O)(=O)NC3CCCCC3)cc2)cc1OC	i	i	·	-16%	·	i
CN(C)S(=O)(=O)c1ccc(Cl)c(NC(=O)CSc2nc3c(cc2C#N)C(=O)CCC3)c1	10µM*	i	-6%	-1%	10%	i
CC(=O)Oc1cc2c(cc1Cl)C1(CC(c3ccccc3Cl)O2)CC(C)(C)NC(=S)N1 (centres undefined)	?	i	23µM*	?	16µM*	?
O=C(c1c[nH]c(C(=O)N2CCN(c3ccccc3F)CC2)c1)c1cccc(Cl)c1Cl	21µM*	?	?	·	9.2µM*	i
COc1cc(C(=O)N2CC(=O)Nc3ccc(C)cc3C2c2ccc(F)cc2)cc(OC)c1OC (centres undefined)	i	i	·	-4%	·	i
O=C(Nc1ccc(Cl)cc1)Nc1nnc(CSCc2ccccc2)s1	21µM*	i	4%	-19%	1%	i
COc1ccc(CCN2C(=O)C=CC2=O)cc1OC	?	i	6.5µM*	?	?	?
CCSc1nc2c([nH]c3ccccc32)c(=O)n1C	i	i	23%	5%	13%	i
Cc1cccnc1C(NC(=O)C1CCN(Cc2ccc(Oc3ccccc3)cc2)CC1)c1ccc(F)cc1 (centres undefined)	?	?	?	?	21µM*	?
COc1ccccc1-c1nc(SCC(=O)c2ccc(Cl)cc2)n[nH]1	i	?	·	3%	·	i
